Values without a mark were called inactive.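 Rule for the calls: active = MAPPIT score above the 99th percentile of random reference set scores in the same batch; inactive = at or below it.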

What all share (experiment): MAPPIT interaction score (arbitrary units); higher = stronger binary interaction signal, active = hit call of the paper
One assay concerns the target CG1246. The conditions noted are these: MAPPIT configuration: N-N; pair source set: DPIM.
Another assay concerns the target CG12268. The note with it: MAPPIT configuration: N-N; pair source set: DPIM.
The next assay concerns the target mub. The note with it: MAPPIT configuration: N-N; pair source set: DPIM.
Another assay has as its target CG12576. The note with it: MAPPIT configuration: N-C; pair source set: screen_4.
The next assay deals with CG13887. The note with it: MAPPIT configuration: N-C; pair source set: screen_3.
For the next assay, the target named is CG6845. The conditions noted are these: MAPPIT configuration: N-C; pair source set: screen_4.
A further assay has as its target Tim17b2. The conditions noted are these: MAPPIT configuration: N-C; pair source set: screen_4.
The next assay has as its target CG12155. The conditions noted are these: MAPPIT configuration: N-N; pair source set: Lit-BS-16.
The next assay has as its target Ravus. The conditions noted are these: MAPPIT configuration: N-N; pair source set: screen_1.
A further assay addresses CG12470. The note with it: MAPPIT configuration: N-N; pair source set: Curagen_low_conf.
Another assay deals with Eb1. The conditions noted are these: MAPPIT configuration: N-N; pair source set: screen_1.
The target of another assay is SmydA-3. The conditions noted are these: MAPPIT configuration: N-N; pair source set: screen_2.
Another assay has as its target Sply. The note with it: MAPPIT configuration: N-N; pair source set: Finley_Y2H.
The target of the next assay is ben. The note with it: MAPPIT configuration: N-N; pair source set: screen_2.
For a further assay, the target named is hb. The note with it: MAPPIT configuration: N-N; pair source set: screen_1.
A further assay deals with promL. The conditions noted are these: MAPPIT configuration: N-N; pair source set: screen_2.
The target in the next assay is pzg. The conditions noted are these: MAPPIT configuration: N-N; pair source set: Curagen_high_conf.
A further assay concerns the target spin. The conditions noted are these: MAPPIT configuration: N-N; pair source set: screen_1.
The target of a further assay is CG12343. The note with it: MAPPIT configuration: N-N; pair source set: DPIM.
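Note: HEK293T cells with Epo stimulation, STAT-responsive firefly luciferase reporter, fold induction versus unstimulated cells divided by the larger fold induction of two negative controls lacking either bait or prey.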

B1: Vha68-2 (protein)
chain: MSNLKRFDDEERESKYGRVFAVSGPVVTAEAMSGSAMYELVRVGYYELVGEIIRLEGDMATIQVYEETSGVTVGDPVLRTGKPLSVELGPGIMGSIFDGIQRPLKDINELTESIYIPKGVNVPSLSRVASWEFNPLNVKVGSHITGGDLYGLVHENTLVKHKMIVNPRAKGTVRYIAPSGNYKVDDVVLETEFDGEITKHTMLQVWPVRQPRPVTEKLPANHPLLTGQRVLDSLFPCVQGGTTAIPGAFGCGKTVISQALSKYSNSDVIIYVGCGERGNEMSEVLRDFPELSVEIDGVTESIMKRTALVANTSNMPVAAREASIYTGITLSEYFRDMGYNVSMMADSTSRWAEALREISGRLAEMPADSGYPAYLGARLASFYERAGRVKCLGNPEREGSVSIVGAVSPPGGDFSDPVTSATLGIVQVFWGLDKKLAQRKHFPSINWLISYSKYMRALDDFYDKNFPEFVPLRTKVKEILQEEEDLSEIVQLVGKASLAETDKITLEVAKLLKDDFLQQNSYSSYDRFCPFYKTVGMLRNIIDFYDMARHSVESTAQSENKITWNVIREAMGNIMYQLSSMKFKDPVKDGEAKIKADFEQLHEDLQQAFRNLED
B1: the MAPPIT interaction score in the assay with CG1246 is -0.102.

B2: mRpL52 (protein)
chain: MLKITKICLASSATSTAQRSIALTAPRAIDQKWRAAKGLPENPNAFGPLTNLPDYTYLDGRPTPLGANQKRRLIKQQEIATRIVELSGELEFAKQRHERLKANAESEKQRLIRSKLKPKGHFLLKK
For the molecule B2, the MAPPIT interaction score with CG12268 was -0.169; with mub it was 0.103.

B3: Tsf2 (protein)
chain: MASSLVFVALVGALCFTLANAQHHYDEHKTTRMVWCTKSQAEQYKCQNLTVAIERDRALFDEVFLNLTCFMAYSADECIHHIDREKAHITTLDAGDVFTAGRYNSLIPIMQEKLEGGFADYQSVAVIKKGSLPDLNNLRDMRNKRVCFPWVGSLAGWIVPIHTLQREGGMEVVDCNNQVKTAASYFNNSCAVYSLSDKHNPIGDNSDKLCTLCTGKIPGGRCSSADPYFGYEGAFKCLLEKGDVAFLRHSTVNEMLQTTEFKNIAPDTFELLCRDGRRASINDYRQCNWGQVPADAIVTSSARSFSDRKQYQQFLKRIAELYSDGTRDDQSRQGGQSFNSRNNINDQNAYGQFDNNDPYRTQNQYDQYRSERLDSSFAEERNQQDGTNTSILYEKFRIFESKRYGKPNLLFQDSSRALTVIPEDDQSFTKYLGPAINFIYGIRECPVPAMTLCVTSENELDKCIKMRTALKAHLLKPELICKKMHSHINCMQFIEAGKADISVFDAGDVYTGGLNYDLVPFMSEVYNLGEPEYYVVAVAKEDDPDTELTYLKGKNTCHTGINTAAGWTYPMALFISNGWIRPYGCDSVRAAAEYFTKSCVPGAISNEYNTGVPYDSMCDLCHGTSYRYCRRDASEEYYGHTGAFRCLVEGGGHVAFMKHTTVMESTGGKRKEWWARNALNDDFELLCTDGTRAEIQDYKRCNLGKVKANAVVTRGGVNYNETQMNAYINLLTYAQQLYGRKEVDAFSFSMFSSPIGHYDLIFQDATRQLQVIPPNKRRYDAYLGSDFMRARRITDCYAGASQLALSVGLLLVGSLVAML
For the molecule B3, the MAPPIT interaction score with CG12576 is 0.0626; with CG13887, -0.181; with CG6845, 0.127; with Tim17b2, 0.851.

B4: Arr1 (protein)
chain: MVVNFKVFKKCSPNNMITLYMNRRDFVDSVTQVEPIDGIIVLDDEYVRQNRKIFVQLVCNFRYGREDDEMIGLRFQKELTLVSQQVCPPQKQDIQLTKMQERLLKKLGSNAYPFVMQMPPSSPASVVLQQKASDESQPCGVQYFVKIFTGDSDCDRSHRRSTINLGIRKVQYAPTKQGIQPCTVVRKDFLLSPGELELEVTLDKQLYHHGEKISVNICVRNNSNKVVKKIKAMVQQGVDVVLFQNGQFRNTIAFMETSEGCPLNPGSSLQKVMYLVPTLVANCDRAGIAVEGDIKRKDTALASTTLIASQDARDAFGIIVSYAVKVKLFLGALGGELCAELPFILMHPKPSRKAQLEAEGSIEA
Take B4: the MAPPIT interaction score with CG12155 was 0.0379; with Ravus, 0.0915.

B5: sinah (protein)
chain: MSVRNSRPQLSWPERVSPQRTIDTPTASGEMLTRRQSAPALVVPPEETTHVVVVKRQSPDAAAAGELVPSRRKDSVAVQSGIVATGPLDTTRSGARDDFLMALLECPVCFGYIMPPIMQCPRGHLICSTCRSKLTICPVCRVFMTNIRSLAMEKVASKLIFPCKHSHFGCRARLSYAEKTKHEEDCECRPYFCPYPDDKCSWQGPLRDVYQHLMSSHENVITMEGNDIIFLATNVNLEGALDWTMVQSCHGRHFLLSLEKINLGEDCQQYFTACRMIGSMKDAAEFVYNISLEAYNRTLRWQSKPRSIRENFSSFTNADFLVLNKHTVELFSEDGNLALNVVIRKVEERTN
For B5, the MAPPIT interaction score with CG12470 was 2.95 (active); with Eb1, -0.0985; with SmydA-3, 0.15; in the assay with Sply, 1.41; with ben, 1.2; in the assay with hb, -0.281. The figures for the MAPPIT interaction score with promL, with pzg and in the assay with spin were 0.506, -1 and 0.564, respectively.

B6: CG8745 (protein)
chain: MPFAHEQLNLVASEQLSKTETIKLRNQHIGQACQLFYRSDPLKIVRGQGQYMFDEEGTRYLDCINNVAHVGHCHPEVVRAGALQMATISTNNRFLHDELVQCARTLTSKMPEPLSVCFFVNSGSEANDLALRLARNFTKRQDVITLDHAYHGHLQSVMEVSPYKFNQPGGEAKPDYVHVAPCPDVYGGKFTDKMYPDADMGALYAQPIEEICQKQLAKGQGVAAFIAESLQSCGGQILPPAGYFQAVYDAVRSAGGVCIADEVQVGFGRVGSHYWAFETQNVIPDIVCVAKPMGNGHPVGAVVTTPEIAQAFHATGVAYFNTYGGNPVSCAIANAVMRVIEEEGLQQKALVLGDYLLEECNRLKQEFECIGDVRGAGLFVGIELVQDRKERIPDKKAAHWVVNRMKQLHRVLVSSDGPNDNVIKLKPPMCFNRENADEFLLGFRECLTAVMQERLASATSAAMAATSGVIATATETLANKTKLFERQDRLIKSV
With B6, the MAPPIT interaction score with CG12343 is 0.219.

For the origin of these results see the supplement of paper PMC10105736.
